Measurements from PubChem BioAssay AID875 (National Center for Advancing Translational Sciences (NCATS), 2007).
About 35 (0.05%) of roughly 75,000 compounds were called active. The entries come from a sample that favours actives as a whole. A number with no mark means an inactive call. Calls come from the whole dose curve; as a rule, active = well fitted inhibition curve with a large enough effect; inconclusive = small, poorly fitted or top-dose-only effect; inactive = no such curve, though single readings can be large or run the other way.

molecular target: Breast cancer type 1 susceptibility protein (Homo sapiens) (UniProt P38398); assay: qHTS Assay for Inhibitors of BRCT-Phosphoprotein Interaction (Green Fluorophore); conditions: BRCA1 BRCT-phosphopeptide binding, green fluorescence polarization; series mostly up to 76.9 µM; activity change, negative = inhibition: at the top concentration;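 for activity change, negative = inhibition: plate controls were peptide without protein for full effect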
Protocol: NIH Molecular Libraries Screening Centers Network [MLSCN]
NIH Chemical Genomics Center [NCGC]
PI Name: Natarajan, Amarnath; University of Texas
A complex of BRCT (C-terminal portion of BRCA1, MW ~35 kDa, His-tagged) and fluorescently labeled pBACH1 phosphorylated 10 aa peptide fragment of BACH1, a helicase implicated in DNA repair, is incubated with library members. Inhibitors of BRCT-pBACH1 binding are detected by a decrease in the fluorescence polarization (FP) of the fluorophore. In order to minimize the effect of fluorescence artifacts and to increase the overall robustness of the screen, the compound library members were incubated in separate reactions with fluorescein labeled probe-protein complexes. Protein and labeled probes were supplied by Dr. Amarnath Natarajan, Department of Pharmacology and Toxicology, University of Texas Medical Branch Galveston, TX.
Assay Buffer: 16mM Na2HPO4, 4 mM NaH2PO4, 150 mM NaCl, 1 mM EDTA, 1 mM DTT, 0.02% NaN3, and 0.01% Tween 20 at pH 7.3.
100 nM labeled decapeptide/250 nM protein in columns 1, 2, 5 - 48. Titration of unlabeled decapeptide control (from 10 mM, then 1:2 dilution in duplicate) pin-transferred to column 2, rows 1 to 16. Column 1 is neutral.
Three uL of reagents were dispensed to 1536-well Greiner black solid-bottom plates. Compounds and controls (23 nL) were transferred
via Kalypsys PinTool. The plates were incubated for 12 min at room temperature, and then read on ViewLux (Perkin-Elmer) High throughput CCD imager using FITC for the fluorescein-labeled decapeptide probe polarization filter sets. During dispense, reagent bottles were kept submerged into 4 deg C water bath and all liquid lines were covered with aluminum foil to minimize probe and protein degradation. All screening operations were performed on a Kalypsys robotic system (Kalypsys, Inc., San Diego, CA) containing one RX-130 and two RX-90 anthropomorphic robotic arms. The timing and order of assay plates passing through the screening system were adjusted such that each compound library plate was assayed against the fluorescein- and rhodamine-labeled assay systems at immediately adjacent time points.
Potency is the fitted concentration of half-maximal effect.

Breast cancer type 1 susceptibility protein (Homo sapiens), sequence (P38398 whole entry, looked up): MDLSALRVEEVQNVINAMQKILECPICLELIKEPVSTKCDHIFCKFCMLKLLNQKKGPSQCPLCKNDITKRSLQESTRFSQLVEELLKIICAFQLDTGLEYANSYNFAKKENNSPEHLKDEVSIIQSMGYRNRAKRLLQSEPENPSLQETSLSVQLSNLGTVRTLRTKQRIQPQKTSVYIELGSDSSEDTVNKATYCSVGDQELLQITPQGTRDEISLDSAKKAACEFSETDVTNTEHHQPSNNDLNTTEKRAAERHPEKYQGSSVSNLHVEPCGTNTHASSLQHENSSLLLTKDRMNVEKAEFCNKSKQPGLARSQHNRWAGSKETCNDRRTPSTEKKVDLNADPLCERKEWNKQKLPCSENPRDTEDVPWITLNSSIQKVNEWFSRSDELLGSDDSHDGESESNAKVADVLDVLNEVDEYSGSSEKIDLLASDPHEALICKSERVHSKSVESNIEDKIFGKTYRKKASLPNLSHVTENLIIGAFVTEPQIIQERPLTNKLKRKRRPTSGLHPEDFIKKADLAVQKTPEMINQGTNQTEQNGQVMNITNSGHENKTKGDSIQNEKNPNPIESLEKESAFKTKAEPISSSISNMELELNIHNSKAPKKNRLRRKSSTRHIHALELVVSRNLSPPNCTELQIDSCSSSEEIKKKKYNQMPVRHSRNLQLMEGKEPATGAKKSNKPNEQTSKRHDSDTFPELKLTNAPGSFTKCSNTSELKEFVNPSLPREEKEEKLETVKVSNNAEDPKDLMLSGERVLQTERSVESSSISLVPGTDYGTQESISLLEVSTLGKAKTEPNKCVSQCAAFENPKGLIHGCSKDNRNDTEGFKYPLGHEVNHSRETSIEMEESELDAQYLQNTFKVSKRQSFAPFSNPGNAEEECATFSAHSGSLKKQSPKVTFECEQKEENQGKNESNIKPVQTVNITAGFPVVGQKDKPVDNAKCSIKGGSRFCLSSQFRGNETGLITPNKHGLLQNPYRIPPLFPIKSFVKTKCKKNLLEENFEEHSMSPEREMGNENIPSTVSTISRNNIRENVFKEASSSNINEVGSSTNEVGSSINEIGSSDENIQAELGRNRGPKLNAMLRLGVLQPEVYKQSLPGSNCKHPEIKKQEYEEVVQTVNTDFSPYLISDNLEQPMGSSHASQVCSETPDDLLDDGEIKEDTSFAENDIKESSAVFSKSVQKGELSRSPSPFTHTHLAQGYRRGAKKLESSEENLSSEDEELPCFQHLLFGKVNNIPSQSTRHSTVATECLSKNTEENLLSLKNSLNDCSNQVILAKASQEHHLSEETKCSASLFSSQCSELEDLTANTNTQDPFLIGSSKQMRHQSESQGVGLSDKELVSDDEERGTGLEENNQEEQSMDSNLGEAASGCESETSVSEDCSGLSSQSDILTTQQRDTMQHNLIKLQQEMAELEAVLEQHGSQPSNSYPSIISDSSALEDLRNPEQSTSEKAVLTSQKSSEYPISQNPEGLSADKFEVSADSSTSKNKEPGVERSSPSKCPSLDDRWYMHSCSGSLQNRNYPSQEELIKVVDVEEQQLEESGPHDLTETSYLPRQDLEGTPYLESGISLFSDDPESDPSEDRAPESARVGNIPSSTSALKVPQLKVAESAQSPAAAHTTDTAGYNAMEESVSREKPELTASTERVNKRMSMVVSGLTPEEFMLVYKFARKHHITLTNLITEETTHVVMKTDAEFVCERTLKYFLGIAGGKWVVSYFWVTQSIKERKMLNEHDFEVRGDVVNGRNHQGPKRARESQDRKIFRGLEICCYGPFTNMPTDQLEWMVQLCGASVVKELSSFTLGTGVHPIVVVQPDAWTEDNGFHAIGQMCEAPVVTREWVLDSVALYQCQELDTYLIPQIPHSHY

Row | Compound | activity change, negative = inhibition | Potency
1 | COc1ccccc1-c1nc(NCc2cccs2)c2ccccc2n1 | 0.498% | –
2 | Cc1cnc(CNc2cc(-c3c(C)noc3C)ncn2)cn1 | -3.11% | –
3 | CC(C)n1c(C(O)c2ccccc2)nc2ccccc21 (configuration not stated) | -0.718% | –
4 | CCCOc1ccc(C2C(C(=O)c3ccc(C)o3)=C(O)C(=O)N2CCCn2ccnc2)cc1 (configuration not stated) | -3.82% | –
5 | C/C(=C\C(=O)c1ccccc1)Nc1cccc(O)c1 | 0.601% | –
6 | CSCCC1NC2(C(=O)Nc3ccc(Cl)cc32)[C@@H]2C(=O)N(C3CCCC3)C(=O)[C@H]12 (some centres not stated) | -0.643% | –
7 | O=c1c(O)c(-c2ccc(O)cc2)oc2ccccc12 | -3.22% [at 3.08 µM] | –
8 | Cn1c(N)c(C(=O)COC(=O)c2cc(C(F)(F)F)nc3c(C(F)(F)F)cccc23)c(=O)n(C)c1=O | -3.55% | –
9 | CCn1ncc(Br)c1C(=O)Nc1cc(C)ccc1F | -0.796% | –
10 | CCC1=C(OC(=O)N(CC)CC)N2C(=O)OC(=NCC3CC3)[C@]2(C)[C@H]2C1=CC[C@H]1C(=O)N(CC(=O)OC)C(=O)[C@H]12 | -1.73% | –
11 | CCN(CC)CCNC(=O)Cn1cnc2sc(C)c(S(=O)(=O)N3CCOCC3)c2c1=O | -0.894% | –
12 | COC(=O)[C@@H]1C[C@@]2(O)[C@H](O)[C@H](O)[C@H](O)C[C@H]2N1Cc1ccc(C(C)(C)C)cc1 | -2.44% | –
13 | CCN(CC)S(=O)(=O)c1ccc2nc(CSc3nnnn3-c3ccc(O)cc3)[nH]c2c1 | 0.906% | –
14 | COCc1[nH]nc2c1C(C1C=CCCC1)C(C#N)=C(N)O2 (configuration not stated) | -1.17% | –
15 | CCSc1nc2c(c(=O)[nH]1)C(c1cccnc1)C(C(=O)OC(C)C)=C(C)N2 (configuration not stated) | -0.428% | –
16 | COc1ccccc1CNC(=O)C1CCN(S(C)(=O)=O)CC1 | -0.664% | –
17 | Cc1cc2nc3c(=O)[nH]c(=O)nc-3n(C[C@H](O)[C@H](O)[C@H](O)CO)c2cc1C | – | 7.94 µM (active)
18 | CCOc1ccc(NC(=O)Nc2cc(C)ccc2OC)cc1 | -0.177% | –
19 | Cc1ccc(C(=O)Nc2ccccc2C(=O)NC2CCCCC2)cc1S(=O)(=O)N1CCOCC1 | 1.27% | –
20 | COc1ccc(Cl)cc1S(=O)(=O)N1CCN(CC(=O)C(C)(C)C)CC1 | -0.719% | –
21 | O=C(COc1ccc(S(=O)(=O)NCCc2ccccc2)cc1)N1CCCC1 | -2.13% | –
22 | Cc1cccc2c3c(ccc12)C1=C(C(=O)C3=O)C(C)CO1 (configuration not stated) | -7.86% | –
23 | CC1CCCCC1NC(=O)CSc1nnc(N)s1 (configuration not stated) | -1% | –
24 | CCCCOc1ccc(-c2nnc(-c3ccco3)o2)cc1 | 0.772% | –
25 | O=C(NCC12CC3CC(C1)CC(CNC(=O)N1CCCC1)(C3)C2)N1CCCC1 | -0.336% | –
26 | O=C(CN1C(=O)CSc2ncccc21)N1CCOCC1 | 0.57% | –

Row | Compound | activity change, negative = inhibition | Potency
27 | COCc1nc2ccccc2n1Cc1ccccc1Br | -0.882% | –
28 | Cn1nc(-c2ccc(N3CCOCC3)c(NC(=O)c3ccccc3)c2)c2ccccc2c1=O | 3.23% | –
29 | COC(=O)c1ccc(C23CC4(C2)[C@H](CN(Cc2cccnc2)[C@@H]4c2ccccc2)C3c2ccc(Cl)nc2)cc1 (some centres not stated) | -1.12% | –
30 | CCC/C(O)=C1\C(=O)CC(C)(C)CC1=Nc1ccccc1OC | -1.06% | –
31 | O=C(Nc1ccc(S(=O)(=O)N2CCCC2)cc1Cl)C1=COCCO1 | 0.643% | –
32 | COc1ccc(NC(=O)CSc2nnc(-c3cccs3)n2Cc2ccco2)cc1OC | -1.04% | –
33 | c1csc(-c2cn3c(n2)SCC3)c1 | 2.19% | –
34 | O=P(c1ccc2c(c1)OCCO2)(N1CCOCC1)N1CCOCC1 | -1.91% | –
35 | Cc1ccc(C)c(N2CCN(S(=O)(=O)c3ccc4c(c3)oc(=O)n4C)CC2)c1 | 1.05% | –
36 | COc1ccc(-n2c(SCC(=O)OC(C)C)nnc2-c2ccccn2)cc1 | -0.81% | –
37 | O=C(NC1CCCC1)c1ccc(Br)s1 | -2.61% | –
38 | COc1cccc(CNC(=O)C2CCN(S(=O)(=O)c3cccc4cccnc34)CC2)c1 | -0.134% | –
39 | CCOc1cc(S(=O)(=O)NCc2ccc3c(c2)OCO3)ccc1F | 0.095% | –
40 | CCc1c(C)nc2cc(-c3cccs3)[nH]n2c1=O | 2.29% | –
41 | Cn1c(=O)n(C)c2cc(CNc3ccc(N4CCOCC4)c(C(=O)O)c3)ccc21 | 1.12% | –
42 | c1ccc2c(CNn3cnnc3)cccc2c1 | -0.445% | –
43 | COC(=O)[C@@H]1C[C@H]2CC[C@H](O)C[C@H]2N1Cc1ccc(N2CCN(C)CC2)cc1 | -4.72% | –
44 | Cc1ccc(C(c2nnnn2CS(=O)(=O)c2ccc(C)cc2)N2CCC(C(N)=O)CC2)cc1 (configuration not stated) | -1.57% | –
45 | CCOc1ccc(OCC)c(NC(=O)CN(C)S(=O)(=O)c2cccc3nsnc23)c1 | 0.0132% | –
46 | CCOC(=O)CN1C(=O)C(O)(CC(=O)c2ccccn2)c2ccccc21 (configuration not stated) | -0.714% | –
47 | CCNC(=O)CN(c1ccc(C)cc1)S(=O)(=O)c1ccc(SC)cc1 | -0.138% | –
48 | O=C(O)C1CCN1C1CCCCC1 (configuration not stated) | -0.829% | –
49 | COC(=O)c1cc(NC(=O)CN2CCC(C(N)=O)(N3CCCCC3)CC2)cc(C(=O)OC)c1 | -2.28% | –
50 | CCOC(=O)C1=C(CNC2CCCCC2)NC(=O)NC1c1cc(C)ccc1C (configuration not stated) | 0.587% | –
51 | COc1ccc(C2C3=C(CC(C)(C)CC3=O)Oc3ncn4nc(-c5cccnc5)nc4c32)cc1OC (configuration not stated) | -0.0734% | –
52 | CCOC(=O)c1cc2n(c1C)-c1ccccc1C2=O | -2.66% | –
